HPGD block: HPGD (human) dehydrogenase inhibition; purified HPGD, NADH fluorescence kinetic, PGE2 substrate; Potency, µM, inactives show top-dose activity change, negative = inhibition, usual class: inhibitors; 4.3% of 150,000 active; note: potency is the fitted concentration of half-maximal effect
Target sequence (P15428 whole entry, looked up): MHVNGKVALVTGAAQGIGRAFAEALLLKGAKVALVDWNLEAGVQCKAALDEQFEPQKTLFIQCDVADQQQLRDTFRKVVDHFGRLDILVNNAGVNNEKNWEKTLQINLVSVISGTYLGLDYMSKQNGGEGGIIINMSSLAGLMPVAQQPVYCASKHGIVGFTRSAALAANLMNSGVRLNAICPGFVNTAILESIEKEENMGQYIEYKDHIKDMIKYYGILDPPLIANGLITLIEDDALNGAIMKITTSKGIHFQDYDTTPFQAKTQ
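20 nM HPGD preincubated 15 min at room temperature with compound in 50 mM Tris-HCl pH 8, 0.01% Tween 20. Started with 1 mM NAD+ and 30 uM prostaglandin E2; NADH fluorescence (360/450 nm) read 5 times over 30-s intervals, last minus first.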
ALOX12 inhib: 12-hLO (ALOX12) enzyme inhibition; Potency, µM (highest dose often 57.1 µM), for inactives: at the top dose activity change, negative = inhibition, usual class: inhibitors; purified 12-hLO, xylenol orange hydroperoxide absorbance; 0.12% of 150,000 active; P18054; AID 1452; active = well fitted inhibition curve with a large enough effect; inconclusive = small, poorly fitted or top-dose-only effect; note: potency is the fitted concentration of half-maximal effect; nearly all actives have a fitted effect of over 55% in size
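Xylenol orange chromogenic assay: hydroperoxide from 12hLO oxidises Fe(II), giving red-shifted Fe(III)-XO absorbance. Conditions: 150 nM enzyme, 40 uM arachidonic acid, 25 mM Hepes pH 7.0, 0.01% Triton X-100, 30 min, room temperature.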
LMNA splice mod: changes lamin A minigene splicing in HeLa cells | HeLa LMNA splicing GFP/RFP minigene ratio, 48 h | Potency, µM (top dose mostly 46.1 µM), for the others: top-dose ratio change, negative = inhibition, most hits filed as inhibitors | AID 1487 | 0.01% of 200,000 active; active = well fitted inhibition curve with a large enough effect in the signal ratio, with a control signal flat, not every such curve was filed as active; inconclusive = small, poorly fitted or top-dose-only effect, or effect the other way, or a change in a side signal; the % refers to the signal ratio; note: potency is the fitted concentration of half-maximal effect
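S3 HeLa stable clones carrying a lamin A-EGFP splicing minigene plus DsRed2 were seeded at 600 cells/well in Opti-MEM with 2% FBS, pin-dosed and incubated 48 h at 37°C. Acumen cytometry (488 nm) gave the GFP/RFP total-intensity ratio.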
ALDH1A1 block: inhibitors of human aldehyde dehydrogenase 1A1; P00352; Purified ALDH1A1, NADH fluorescence, propionaldehyde substrate; Potency, µM (series often up to 75.3 µM), without a hit: at the highest dose activity, negative = inhibition, most hits filed as inhibitors; 7.3% of 220,000 active;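 note: potency is the fitted concentration of half-maximal effect; plate controls were no enzyme wells and a reference inhibitor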
Target sequence (P00352 whole entry, looked up): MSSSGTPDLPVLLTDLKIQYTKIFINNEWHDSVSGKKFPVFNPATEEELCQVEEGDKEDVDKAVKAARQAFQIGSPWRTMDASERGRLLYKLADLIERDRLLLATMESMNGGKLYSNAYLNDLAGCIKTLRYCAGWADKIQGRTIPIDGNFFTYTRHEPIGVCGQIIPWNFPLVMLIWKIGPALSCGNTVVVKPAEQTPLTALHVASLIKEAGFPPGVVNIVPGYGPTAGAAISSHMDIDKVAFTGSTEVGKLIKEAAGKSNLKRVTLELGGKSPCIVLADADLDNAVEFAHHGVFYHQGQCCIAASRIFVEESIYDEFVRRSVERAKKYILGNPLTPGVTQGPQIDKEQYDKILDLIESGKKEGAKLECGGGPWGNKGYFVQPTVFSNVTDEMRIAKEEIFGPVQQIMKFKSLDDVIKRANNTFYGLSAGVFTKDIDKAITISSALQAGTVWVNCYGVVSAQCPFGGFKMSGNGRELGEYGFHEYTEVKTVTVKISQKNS
PNC inhibitor: blocks assembly of the perinucleolar compartment. PC3M PTB-GFP, PNC prevalence imaging, 16 h; stronger effect = lower value. 3.1% of 140,000 active. activity change (PNC), negative = inhibition, % at 10 µM;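 active = readout at or below -70, meaning at least 70% loss of cells showing the perinucleolar compartment, a nuclear body marking cancer cells; inconclusive = readout between -30 and a set limit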;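 note: plate controls were DMSO wells for no effect and camptothecin positive control wells for full effect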
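Compounds are pinned in duplicate onto adhered PC3M cells stably expressing GFP-tagged PTB and incubated 16 h at 37 C. Cells are then fixed, nuclei stained with Hoechst, and PNC-positive cells counted.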
Numbers without * were called inactive; u = inconclusive; x = no result given; [ ] = another dose, or the depositor's remark. Rows were chosen to be rich in hits. Some 10% of all compounds tested hit in one or more screens of this group. Unless noted, calls come from the whole dose curve; as a rule, active = well fitted inhibition curve with a large enough effect (not every such curve was filed as active); inconclusive = small, poorly fitted or top-dose-only effect, or another doubt; inactive = no such curve, though single readings can be large or run the other way. Unless noted, % is set by controls: 0 for no effect and ±100 for the full control effect.

SMILES | HPGD block | ALOX12 inhib | LMNA splice mod | ALDH1A1 block | PNC inhibitor
CCOc1ccc(NC(=O)c2cc(S(=O)(=O)NC3CCCC3)ccc2F)cc1 | x | x | -7%[46 µM] | x | x
O=C(NCCN1CCOCC1)c1ccc(CS(=O)(=O)c2ccc(Cl)cc2)o1 | -4% | -6% | -9% | 3% | 36
COc1ccccc1CNc1ccnc(-c2ccccc2OC)n1 | x | x | u | -2% | x
CCN1CCN(c2c(C(=O)c3ccc(OC)cc3)cnc3ccccc23)CC1 | x | x | x | 2.8µM* | x
Nc1ccc2c3c(cccc13)C(=O)N(c1ccccc1)C2=O | x | x | u | 28µM* | x
COc1cc(/C=C(\C#N)c2nc3ccccc3c(=O)[nH]2)cc(OC)c1OC | x | x | 5%[46 µM] | x | x
COc1ccc(NC(=O)c2sc3nc[nH]c(=O)c3c2C)cc1Cl | x | x | 3%[46 µM] | x | x
COc1cccc(CCNc2ncnc3c2nnn3C)c1 | x | x | 7%[46 µM] | x | x
O=C(O)c1ccc(S(=O)(=O)c2ccc3c(c2)C(=O)N(CC2CCCO2)C3=O)cc1 (centres undefined) | -9% | -3% | 13% | -5% | -100*
C=C(C)COc1ccc(-c2[nH]ncc2-c2ccccc2OC)c(O)c1 | -23% | u | u | 25µM* | -27
CC1CCN(C(=O)/C(=C/c2ccccc2Cl)c2ccccc2)CC1 | 11µM* | -24% | u | u | -28
COc1ccc(N2CCC(CNC(=O)Nc3ccccc3)C2)cc1 (centres undefined) | u | -22% | -10% | 5µM* | 3
Cc1cccc(CN2C(=O)c3ccccc3Sc3ccc(C(=O)N4CCCC4)cc32)c1 | x | x | -15%[46 µM] | x | x
CCN(CC)S(=O)(=O)c1ccc(N2CCOCC2)c(NC(=O)c2ccc3ccccc3c2)c1 | u | 4% | 3% | u | -8
Cc1cc(-c2nnc(CCC(=O)N3CCN(Cc4cccc(F)c4)CC3)o2)c(C)o1 | x | x | u | 28µM* | x
C=CCn1c(SCC(=O)c2cc(C)n(CCOC)c2C)nc2sc(C)c(C)c2c1=O | u | -8% | 8% | 25µM* | -20
Cn1nc(SCC(=O)O)sc1=S | 14µM* | -4% | -7% | 3% | -10
CC1=C(C(=O)Nc2ccccc2F)C(c2cccs2)NC(=S)N1 (centres undefined) | x | x | -17%[9.22 µM] | 13µM* | x
COc1ccc(Nc2oc(COc3ccc(C)cc3)nc2C#N)cc1 | 25µM* | -23% | u | u | -100*
COC(=O)c1cc(C(=O)Nc2nnc(CC(C)(C)C)s2)cc([N+](=O)[O-])c1 | 16µM* | 6% | -8% | 25µM* | -8
COc1ccc(-n2c(=S)[nH]c3cc(C(=O)NCc4ccco4)ccc3c2=O)c(OC)c1 | -30% | -16% | -15% | 0.32µM* | u
O=C1NNC(=O)C2C3C=CC(C4CC34)C12 (centres undefined) | -4% | 0% | -5% | 25µM* | -4
Cc1cccc(C(=O)Nc2nnc(S(=O)(=O)N3c4ccccc4CC3C)s2)c1 (centres undefined) | x | x | 8%[46 µM] | x | x
COCCNC(=O)C1(CC(C)C)C=CCN1C(C)=O (centres undefined) | -8% | -1% | x | 6% | x
O=C(CCSCCC(=O)Nc1c(F)c(F)c(F)c(F)c1F)Nc1c(F)c(F)c(F)c(F)c1F | x | x | x | 1% | x
SMILES | HPGD block | ALOX12 inhib | LMNA splice mod | ALDH1A1 block | PNC inhibitor
CCOC(=O)c1c(C)oc(NC(=O)COc2ccc(Cl)cc2C)c1C#N | 32µM* | -13% | 0% | u | 71
CC1(C)CC2CC(C)(CN2C(=O)COC(=O)c2n[nH]c(=O)c3ccccc23)C1 (centres undefined) | -6% | 1% | 2% | u | -26
O=C(NC(=Nc1nc2ccccc2o1)NC(=O)c1ccccc1)c1ccccc1 | -11% | -8% | -7% | -2% | u
FC(F)(F)c1ccccc1-c1cc(NCCN2CCOCC2)ncn1 | x | x | -1% | u | x
O=C(c1cc2ccccc2o1)N1CCCC1 | x | x | 12%[46 µM] | 5% | x
Cc1nnsc1SCCNC(=O)c1c(F)cccc1F | -10% | 0% | 10% | 8% | -82*
Cc1cc2cc(CNC(=O)c3ccc(S(=O)(=O)N4CCCC4)cc3)ccc2n1C | -6% | -3% | -11% | 20µM* | u
OC[C@@H]1O[C@@H](n2cnc3cncnc32)[C@@H](O)[C@H]1O | x | 3% | x | x | x
COC(=O)c1sc2ccccc2c1N | u | -8% | -18% | u | u
O=[N+]([O-])c1cccc(/C=N\N=C2c3ccccc3-c3ccccc32)c1O | 28µM* | 0% | -4% | -7% | u
CCn1c(SCC(=O)NCc2ccco2)nnc1C(C)C | -22% | -3% | u | 4µM* | u
CCOC(=O)c1sc2nc(CSc3ccccc3)nc(N3CCCN(C)CC3)c2c1C | x | x | x | 28µM* | x
CC(=O)c1ccc(NS(=O)(=O)Cc2ccccc2)cc1 | 25µM* | -3% | 5% | -4% | 21
CC(=O)c1noc(C)c1C(=O)Nc1nccs1 | 1% | -2% | -4% | -7% | -93*
Cc1ccc(S(=O)(=O)n2nc(OC(=O)C3CCCCC3)cc2N)cc1 | -13% | -10% | 4% | u | -16
Cc1ccccc1NC(=S)NCc1ccc2c(c1)OCO2 | u | u | 10% | -8% | 36
Cc1cc(NC(=O)CSc2nnc(CNc3ccc(F)cc3)n2C2CCCCC2)no1 | -16% | -7% | 9% | 3% | u
CCOC(=O)CCCNC(=O)N1CCc2nc(-c3ccc(OC)cc3C)c3c(c2C1)CO[C@@H](c1ccccc1)C3 | -4% | 0%[11.4 µM] | -6%[9.22 µM] | u | x
Cc1cccc(CNc2nc(-c3cccnc3)nc3ccccc23)c1 | -26% | -4% | u | u | x
COc1ccc(C(=O)N2CCC[C@@]3(CCN(C(=O)Nc4ccccc4)C3)C2)cc1 | -5% | 0% | x | -4% | x
Cc1ccccc1-n1nnnc1SCC(=O)N(C)C1CCS(=O)(=O)C1 (centres undefined) | x | x | -6%[46 µM] | 11µM* | x
Cc1ccc(OC(=O)NC2CCS(=O)(=O)C2)cc1C (centres undefined) | -2% | -2% | 2% | 5% | u
O=C(NCCCc1ccccc1)c1ccc(Br)o1 | 25µM* | 1% | 6% | u | 9
O=c1oc2ccccc2c(N2CCCCC2)c1CN1CCCCC1 | -20% | 4% | u | 14µM* | 22
COc1ccc(OC)c(C2=NOC(C(=O)N3CCCc4ccccc43)C2)c1 (centres undefined) | -25% | 6% | 0% | 11µM* | 10
COc1ccccc1CNS(=O)(=O)c1c(C(=O)N2CCC(C)CC2)c(C)n(C)c1C | x | x | -23%[46 µM] | x | x
C(=N\N(Cc1ccccc1)c1ccccc1)/c1ccco1 | x | x | u | 14µM* | x
Cc1ccc(/C=C/c2onc(C)c2S(=O)(=O)N2CCC(C(=O)NCc3ccc(Cl)cc3)CC2)cc1 | x | x | 11%[46 µM] | x | x
C/C(=N\NC(=S)Nc1ccccc1C)c1ccc(O)cc1 | x | x | u | 20µM* | x

From PubChem
